Experimental data from PubChem BioAssay (Tox21).
Records with an inconclusive call do not appear. Active and inactive are the calls of the source. Unless noted, calls follow the shape of the dose curve; as a rule, active = well fitted curve in the direction sought with a large enough effect in the repeat runs; inconclusive = weak or mixed curves; inactive = flat fitted curve, though single readings scatter.

Key:
[1] = qHTS assay to test for compound auto fluorescence at 535 nm (green) in HEK293 cells (AID 720680)
[2] = qHTS assay to test for compound auto fluorescence at 460 nm (blue) in HEK293 cell free culture (AID 720681)
How it was run: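 Compounds were added to cell-free DMEM with 10% FBS and fluorescence read directly. The blue channel used 405 nm excitation and 460 nm emission, with triamterene as the reference fluorophore.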

[3] = qHTS assay to test for compound auto fluorescence at 535 nm (green) in HEK293 cell free culture (AID 720682)
How it was run: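 Compounds were pin-transferred into cell-free DMEM with 10% FBS, and green fluorescence was read at excitation 485 nm and emission 535 nm. Intensities were expressed as fluorescein-equivalent values.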

[4] = qHTS assay to test for compound auto fluorescence at 590 nm (red) in HEK293 cell free culture (AID 720683)
How it was run: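 Cell-free wells of DMEM with 10% FBS received compound, and intrinsic fluorescence was read at excitation/emission 540/590 nm. Values expressed as equivalence to Rose Bengal sodium.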

[5] = qHTS assay to test for compound auto fluorescence at 590 nm (red) in HepG2 cell free culture (AID 720684)
How it was run: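 Compounds are added to culture medium (MEM, 10% FBS) lacking cells, then fluorescence is read at excitation 540 nm, emission 590 nm, with Rose Bengal sodium as the equivalency standard.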

[6] = qHTS assay to test for compound auto fluorescence at 460 nm (blue) in HepG2 cell free culture (AID 720685)
How it was run: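 Compound (23 nL) or DMSO pinned into cell-free MEM with 10% FBS; blue fluorescence read at 405/460 nm excitation/emission, expressed as auto-fluorescence equivalency to triamterene.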

[7] = qHTS assay to test for compound auto fluorescence at 535 nm (green) in HepG2 cell free culture (AID 720686)
[8] = qHTS assay to test for compound auto fluorescence at 460 nm (blue) in HepG2 cells (AID 720687)
How it was run: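 HepG2 cells in MEM with 10% FBS, attached overnight at 37 C, were exposed to compound or DMSO for 1 hr at 37 C, 5% CO2. Blue fluorescence was read at 405/460 nm, with triamterene as reference fluorophore.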

[9] = target: Glucocorticoid receptor (Homo sapiens) (UniProt P04150); experiment: qHTS assay to identify small molecule agonists of the glucocorticoid receptor (GR) signaling pathway (AID 720691; active = well fitted activation curve with a large enough effect in the signal ratio in the repeat runs, not every such curve was filed as active; the % refers to the signal ratio)
How it was run: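 GR-bla HeLa cells carrying a GRE-driven beta-lactamase reporter, exposed to compounds for 18 h at 37 C. Reporter activation read as fluorescence after 2 h with LiveBLAzer B/G FRET substrate at room temperature.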

[10] = target: Glucocorticoid receptor (Homo sapiens) (UniProt P04150); experiment: qHTS assay to identify small molecule antagonists of the glucocorticoid receptor (GR) signaling pathway (AID 720692; active = well fitted inhibition curve with a large enough effect in the signal ratio in the repeat runs, not every such curve was filed as active; the % refers to the signal ratio)
How it was run: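 GR-bla HeLa cells carrying a GRE-driven beta-lactamase reporter received compound after 4 h plating, then dexamethasone (5 nM final). After 18 h at 37C, the FRET substrate was loaded for 2 h at room temperature and fluorescence read.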
% is scaled to controls: 0 for no effect and ±100 for the full control effect.

Glucocorticoid receptor (Homo sapiens), sequence (P04150 whole entry, looked up): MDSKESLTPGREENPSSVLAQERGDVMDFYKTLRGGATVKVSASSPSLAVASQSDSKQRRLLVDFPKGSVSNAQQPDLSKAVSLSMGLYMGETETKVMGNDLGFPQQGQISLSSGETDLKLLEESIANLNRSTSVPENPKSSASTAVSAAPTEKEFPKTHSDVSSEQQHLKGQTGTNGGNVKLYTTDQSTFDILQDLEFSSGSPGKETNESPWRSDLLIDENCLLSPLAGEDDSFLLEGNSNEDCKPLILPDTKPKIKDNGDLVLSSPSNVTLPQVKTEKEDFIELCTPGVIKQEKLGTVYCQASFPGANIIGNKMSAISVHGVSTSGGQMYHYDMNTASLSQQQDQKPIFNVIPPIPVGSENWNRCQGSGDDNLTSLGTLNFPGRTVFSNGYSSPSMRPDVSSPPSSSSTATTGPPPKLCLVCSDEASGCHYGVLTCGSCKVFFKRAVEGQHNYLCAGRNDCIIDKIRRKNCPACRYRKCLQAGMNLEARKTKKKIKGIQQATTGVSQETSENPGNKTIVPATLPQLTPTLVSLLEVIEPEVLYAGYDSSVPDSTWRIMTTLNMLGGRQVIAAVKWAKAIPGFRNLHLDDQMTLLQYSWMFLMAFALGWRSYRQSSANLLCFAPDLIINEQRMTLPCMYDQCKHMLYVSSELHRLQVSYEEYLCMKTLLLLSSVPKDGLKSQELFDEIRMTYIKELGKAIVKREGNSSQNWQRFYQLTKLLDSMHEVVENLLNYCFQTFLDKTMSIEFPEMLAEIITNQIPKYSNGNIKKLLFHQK

CCOP(=O)(OCC)SCCSCC
inactive: outcome [1] | outcome [2] | outcome [3] | outcome [4] | outcome [5] | outcome [6] | outcome [7] | outcome [8]

CCOC(=O)CBr
inactive: outcome [1] | outcome [2] | outcome [3] | outcome [4] | outcome [5] | outcome [6] | outcome [7] | outcome [8]

CCC(Cl)CCl (stereo unspecified)
inactive: outcome [1] | outcome [2] | outcome [3] | outcome [4] | outcome [5] | outcome [6] | outcome [7] | outcome [8]

CC(C)O.CC(C)O.OCCN(CCO)CCO.OCCN(CCO)CCO.[Ti]
inactive: outcome [1] | outcome [2] | outcome [3] | outcome [4] | outcome [5] | outcome [6] | outcome [7] | outcome [8]

CCc1ccc(C(=O)NN(C(=O)c2cc(C)cc(C)c2)C(C)(C)C)cc1
inactive: outcome [1] | outcome [2] | outcome [3] | outcome [4] | outcome [5] | outcome [6] | outcome [7] | outcome [8] | outcome [9]

Nc1nc(=S)[nH][nH]1
inactive: outcome [1] | outcome [2] | outcome [3] | outcome [4] | outcome [5] | outcome [6] | outcome [7] | outcome [8] | outcome [9]

O=Cc1ccc2c(c1)OCO2
inactive: outcome [1] | outcome [2] | outcome [3] | outcome [4] | outcome [5] | outcome [6] | outcome [7] | outcome [8] | outcome [9]

CCCCOC(=O)c1ccccc1C(=O)OCc1ccccc1
inactive: outcome [1] | outcome [2] | outcome [3] | outcome [4] | outcome [5] | outcome [6] | outcome [7] | outcome [8] | outcome [9] | Potency [10]

COc1ccc(-c2ccccc2)cc1NNC(=O)OC(C)C
inactive: outcome [1] | outcome [2] | outcome [3] | outcome [4] | outcome [5] | outcome [6] | outcome [7] | outcome [8] | outcome [9]

CCCCC(O)(Cn1cncn1)c1ccc(Cl)cc1Cl (stereo unspecified)
inactive: outcome [1] | outcome [2] | outcome [3] | outcome [4] | outcome [5] | outcome [6] | outcome [7] | outcome [8] | outcome [9]

O=C(CBr)c1ccccc1
inactive: outcome [1] | outcome [2] | outcome [3] | outcome [4] | outcome [5] | outcome [6] | outcome [7] | outcome [8] | outcome [9]

O=Cc1ccc(Cl)cc1Cl
inactive: outcome [1] | outcome [2] | outcome [3] | outcome [4] | outcome [5] | outcome [6] | outcome [7] | outcome [8] | outcome [9]

O=S1OC[C@@H]2[C@H](CO1)[C@]1(Cl)C(Cl)=C(Cl)[C@@]2(Cl)C1(Cl)Cl (stereo partly specified)
inactive: outcome [1] | outcome [2] | outcome [3] | outcome [4] | outcome [5] | outcome [6] | outcome [7] | outcome [8] | outcome [9]

Cc1c(F)c(F)c(COC(=O)C2C(/C=C(\Cl)C(F)(F)F)C2(C)C)c(F)c1F (stereo unspecified)
inactive: outcome [1] | outcome [2] | outcome [3] | outcome [4] | outcome [5] | outcome [6] | outcome [7] | outcome [8] | outcome [9]

CCOP(=S)(OCC)SCSCC
inactive: outcome [1] | outcome [2] | outcome [3] | outcome [4] | outcome [5] | outcome [6] | outcome [7] | outcome [8] | outcome [9]

N#C/C(N)=C(/N)C#N
inactive: outcome [1] | outcome [2] | outcome [3] | outcome [4] | outcome [5] | outcome [6] | outcome [7] | outcome [8] | outcome [9]

COC(=O)C(C)N(C(=O)Cc1ccccc1)c1c(C)cccc1C (stereo unspecified)
inactive: outcome [1] | outcome [2] | outcome [3] | outcome [4] | outcome [5] | outcome [6] | outcome [7] | outcome [8] | outcome [9]

COP(=S)(OC)Oc1ccc([N+](=O)[O-])cc1Cl
inactive: outcome [1] | outcome [2] | outcome [3] | outcome [4] | outcome [5] | outcome [6] | outcome [7] | outcome [8] | outcome [9] | Potency [10]

CNP(=O)(OC)Oc1ccc(C(C)(C)C)cc1Cl (stereo unspecified)
inactive: outcome [1] | outcome [2] | outcome [3] | outcome [4] | outcome [5] | outcome [6] | outcome [7] | outcome [8] | outcome [9]

C=CCOC(C)=O
inactive: outcome [1] | outcome [2] | outcome [3] | outcome [4] | outcome [5] | outcome [6] | outcome [7] | outcome [8] | outcome [9]

CCCCNP(N)(N)=S
inactive: outcome [1] | outcome [2] | outcome [3] | outcome [4] | outcome [5] | outcome [6] | outcome [7] | outcome [8] | outcome [9]

CCCN(CCCl)c1c([N+](=O)[O-])cc(C(F)(F)F)cc1[N+](=O)[O-]
inactive: outcome [1] | outcome [2] | outcome [3] | outcome [4] | outcome [5] | outcome [6] | outcome [7] | outcome [8] | outcome [9]

CCOP(=S)(OCC)SCn1nnc2ccccc2c1=O
inactive: outcome [1] | outcome [2] | outcome [3] | outcome [4] | outcome [5] | outcome [6] | outcome [7] | outcome [8] | outcome [9]

COc1nn(CSP(=S)(OC)OC)c(=O)s1
inactive: outcome [1] | outcome [2] | outcome [3] | outcome [4] | outcome [5] | outcome [6] | outcome [7] | outcome [8] | outcome [9]

CO[C@@H]1[C@H](OC(=O)NC(=O)CCl)CC[C@]2(CO2)[C@H]1[C@@]1(C)O[C@@H]1CC=C(C)C
inactive: fluorescence, % of fluorescein [1] -0.127% [at 18.6 µM] | fluorescence, % of fluorescent control [2] -0.0636% [at 18.6 µM] | activity change [3] 0.201% [at 18.6 µM] | fluorescence, % of fluorescent control [4] -0.369% [at 18.6 µM] | fluorescence, % of Rose Bengal [5] -0.153% [at 18.6 µM] | fluorescence, % of fluorescent control [6] -0.133% [at 18.6 µM] | fluorescence, % of fluorescein control [7] -0.0091% [at 18.6 µM] | fluorescence, % of fluorescent control [8] 0.154% [at 18.6 µM] | outcome [9]

CC(C)(OO)c1ccccc1
inactive: outcome [1] | outcome [2] | outcome [3] | outcome [4] | outcome [5] | outcome [6] | outcome [7] | outcome [8] | outcome [9]

NNC(=O)c1cccnc1
inactive: outcome [1] | outcome [2] | outcome [3] | outcome [4] | outcome [5] | outcome [6] | outcome [7] | outcome [8] | outcome [9]
